The results in this text go back to the supplement of paper PMC4380459.

The experiment relates to tubulin (bovine brain). As to the kind of experiment: tubulin polymerization end-point dOD, fold change relative to DMSO vehicle; higher = more polymerization (stabilization). The note with it: 50 µM; 60 min; 37 °C. How it is done:
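In-vitro tubulin polymerization assay (Cytoskeleton HTS kit) with 4 mg/ml bovine brain tubulin in G-PEM buffer and compound at 50 uM (0.5% DMSO). Turbidity was read at 340 nm every minute for 1 h at 37 C. The end-point change in OD (dOD) was converted to % fold change relative to the DMSO vehicle (0%), and runs were scaled using DMSO and Taxol controls. The paper calls >20% an effect, 20-40% weak and >40% strong; positive values mean stabilization, negative values destabilization. Scale: negative = destabilization.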
For the compound `O=c1[nH]c(CSc2ccccc2)nc2sc3c(c12)CCC3`, the “tubulin polymerization end-point dOD” value was -9.09%. Next, `O=C(N/N=C/c1cccs1)c1n[nH]c2c1CCC2`: 12.9%; `COc1ccc(OCc2nnc(SCC(N)=O)n2-c2cc(C)ccc2C)cc1`: -39.4%. With `Cc1ccc(C(=O)Nc2ncc(Cc3ccccc3Br)s2)cn1` the figure was -35.9%; with `Cc1ccc2cc(C)c3nn(CCNC(=O)c4ccncc4)c(=O)n3c2c1`, -34.2%. With `Cc1ccc(NC(=S)N(Cc2cc3ccc(C)cc3[nH]c2=O)CC2CCCO2)cc1` (stereo not given), the “tubulin polymerization end-point dOD” value came out at 97.9%. Next, `Cc1ccccc1NC(=O)CSc1nc2cc3c(cc2cc1C)CCC3`: 69.3%; `Cc1ccc(C)c(NC(=O)CSc2nc3ccc(C(C)C)cc3cc2C#N)c1`: -39.1%. With `C=CCOc1ccccc1NC(=O)c1cc(-c2c(C)nn(C)c2C)n[nH]1` the figure was -31.9%; with `Cc1cc2ccccc2n2c(=O)n(CC(C)NC(=O)c3cnn(C)c3C)nc12` (stereo not given), -1.81%.

Consider `Cc1cc2cc3c(cc2nc1SCC(=O)Nc1ccccc1C(F)(F)F)OCO3`, for which the “tubulin polymerization end-point dOD” value was -12.8%. Next, `COc1ccc2cc(CN(Cc3cccs3)C(=O)Nc3ccccc3OC)c(=O)[nH]c2c1`: 17.1%. In the case of `COc1ccc(Cl)cc1NC(=O)C1CCCN1C(=O)Nc1ccccc1OC` (stereo not given), the “tubulin polymerization end-point dOD” value is -2.01%. Next, `COc1ccc2cc(CN(Cc3ccccc3Cl)C(=O)Nc3ccccc3OC)c(=O)[nH]c2c1`: -4.53%; `N#Cc1ccc(N2CC[NH+](Cc3ccc(-c4ccccc4Cl)s3)CC2)nc1`: -56.2%. Take `O=C(Nc1ccccc1Cl)N(Cc1cccs1)Cc1cc2cc3c(cc2[nH]c1=O)OCCO3`: the “tubulin polymerization end-point dOD” value was -17.8%. Next, `COc1cccc(/C=N/NC(=O)c2ccc(N3CCCC3=O)cc2)c1`: 11.9%; `Oc1ccccc1-c1nc2cnccn2c1NCc1ccc2c(c1)OCO2`: -6.54%.

`Cc1cc2nc(/C=C/c3ccsc3)sc2cc1C`: the “tubulin polymerization end-point dOD” value stood at 237%. With `Cc1cc2nc(/C=C/c3cccs3)sc2cc1C` the figure was 43.1%; with `Cc1ccc(NC(=O)CSc2nc3cc4c(cc3cc2C#N)OCCO4)c(C)c1`, -24.1%. Next, `O=C(Nc1ncc(Cc2ccc(F)cc2)s1)c1ccc2c(c1)OCO2`: 20.1%; `CCCn1c(NC(=O)C2CC(=O)N(c3ccc4c(c3)OCCO4)C2)nc2ccccc21` (stereo not given): -4.32%; `O=C(Nc1ncc(Cc2ccccc2Br)s1)c1cccnc1`: -64.1%. With `Cc1cc(NC(=O)CSc2nnc3c(C)cc4c(C)ccc(C)c4n23)no1` the figure was -40.7%. As to `COc1ccc(CNc2c(-c3ccccc3O)nc3cnccn23)cc1`, the “tubulin polymerization end-point dOD” value stood at 0.31%.

On to `COc1ccc2cc(CN(CC3CCCO3)C(=O)Nc3ccc(Cl)cc3)c(=O)[nH]c2c1` (stereo not given), for which the “tubulin polymerization end-point dOD” value was -0.367%. `Cc1ccc2[nH]c(=O)c(CN(CC3COCCO3)C(=O)Nc3ccccc3Cl)cc2c1` (stereo not given): the “tubulin polymerization end-point dOD” value turned out to be 23.1%.

For `Cc1cc2c(cc(C(=O)OCC(=O)NCc3ccco3)n2C)s1`, the “tubulin polymerization end-point dOD” value stood at 39.4%.

Regarding `O=C1CCCN1c1ccc(S(=O)(=O)Oc2ccc(Cl)cc2)cc1`, the “tubulin polymerization end-point dOD” value was -18.4%. For `Cc1cc2cc(CN(CC3CCCO3)C(=S)Nc3ccccc3)c(=O)[nH]c2cc1C` (stereo not given), the “tubulin polymerization end-point dOD” value is -20.3%. On to `CCc1ccccc1NC(=O)CSc1nc2cc3c(cc2cc1CC)OCO3`, for which the “tubulin polymerization end-point dOD” value is -65%. Take `Cc1ccc2cc(C#N)c(SCC(=O)c3ccc(F)cc3)nc2c1C`: the “tubulin polymerization end-point dOD” value came out at 20%. On to `COc1ccc(CNc2c(-c3ccc(O)cc3O)nc3cnccn23)cc1`, for which the “tubulin polymerization end-point dOD” value is 30.8%. Next, `COc1ccccc1Nc1nc(-c2ccc(S(C)(=O)=O)cc2)cs1`: 104%. Next, `Oc1ccccc1-c1nc2ccc(Cl)cn2c1NCc1ccc2c(c1)OCO2`: 7.3%; `CCc1cc2cc3c(cc2nc1SCC(=O)NCCc1ccccc1)OCO3`: 387%; `Cc1ccc(/C=N/NC(=O)C2COc3ccccc3O2)s1` (stereo not given): 5.76%. For the compound `CCc1nc(SCC(=O)Nc2ccc(N(CC)CC)c(C)c2)c2ccccc2n1`, the “tubulin polymerization end-point dOD” value is -34%. Next, `CCc1noc(CSc2ncnc3scc(-c4ccc(C)cc4)c23)n1`: 30.2%.
